# Screening data deposited in PubChem by several laboratories.
# An excerpt weighted towards active compounds, which were near 3.9% of everything screened.
# Anthrax LF inh2 = inhibitors of Bacillus anthracis lethal factor protease; inhibition, % at 10 µM; 360,000 tested, 0.12% active; multiplex microsphere protease cleavage assay, LF
# Target sequence (P15917 whole entry, looked up): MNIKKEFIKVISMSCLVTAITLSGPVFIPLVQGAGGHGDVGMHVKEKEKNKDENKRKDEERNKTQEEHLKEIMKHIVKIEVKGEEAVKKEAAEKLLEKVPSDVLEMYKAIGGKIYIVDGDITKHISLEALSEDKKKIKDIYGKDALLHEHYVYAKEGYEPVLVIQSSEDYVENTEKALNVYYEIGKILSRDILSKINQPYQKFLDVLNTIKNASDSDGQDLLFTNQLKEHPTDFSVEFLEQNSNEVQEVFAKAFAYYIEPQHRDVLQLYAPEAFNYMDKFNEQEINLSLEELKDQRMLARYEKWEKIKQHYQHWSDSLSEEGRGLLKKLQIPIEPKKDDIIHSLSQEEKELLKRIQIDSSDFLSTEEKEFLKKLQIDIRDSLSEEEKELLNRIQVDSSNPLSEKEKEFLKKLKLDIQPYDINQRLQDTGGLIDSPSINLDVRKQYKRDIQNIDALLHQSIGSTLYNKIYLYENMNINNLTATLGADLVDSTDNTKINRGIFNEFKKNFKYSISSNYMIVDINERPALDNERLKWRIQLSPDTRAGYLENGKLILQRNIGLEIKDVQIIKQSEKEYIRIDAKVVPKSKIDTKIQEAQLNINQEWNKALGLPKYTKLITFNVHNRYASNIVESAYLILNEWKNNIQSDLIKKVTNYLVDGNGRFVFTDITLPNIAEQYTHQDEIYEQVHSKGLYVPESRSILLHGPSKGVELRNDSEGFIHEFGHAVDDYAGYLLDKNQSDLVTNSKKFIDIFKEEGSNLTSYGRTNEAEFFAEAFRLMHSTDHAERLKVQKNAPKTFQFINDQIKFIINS
# 3CLpro inhibitor = SARS-CoV 3CLpro protease inhibition. P0C6X7. inhibition, % at 6 µM. recombinant SARS-CoV 3CLpro, quenched FRET peptide cleavage. 290,000 tested, 0.14% active. AID 1706; in the data active means inhibition above about 12%
# BoNT A protease = inhibitors of Botulinum neurotoxin A light chain protease | multiplex microsphere protease substrate cleavage, flow cytometry | inhibition, % at 10 µM | 360,000 tested, 0.17% active
# BoNT F protease = inhibitors of Botulinum neurotoxin F light chain protease; Multiplex microsphere protease cleavage assay, flow cytometry; inhibition, % at 10 µM; 360,000 tested, 0.22% active; AID 588497; in the data active means inhibition above about 35%, passing the limit was not always enough; inconclusive means no clear call, values can overlap the other calls
# Bead autofluor = flagged as autofluorescent in microsphere protease counterscreen; compound autofluorescence counterscreen, microsphere flow cytometry; hits give high values; fluorescence intensity (no concentration beside the values); 360,000 tested, 3.1% active; AID 624483; in the data active means fluorescence intensity above about 16000; inconclusive means no clear call, values can overlap the other calls
# CCHF vOTU inh-1 = CCHFV vOTU protease inhibition | inhibition, % at 11.5 µM | 370,000 tested, 0.55% active | Pep-AMC fluorescence; in the data active means inhibition above about 30%
# CCHF vOTU inh-2 = confirmation of CCHF virus vOTU protease inhibitors | shares compounds with CCHF vOTU inh-1 | Recombinant CCHFV vOTU, Pep-AMC fluorescence | inhibition, % at 11.5 µM | 1,900 tested, 17% active | AID 686976; in the data active means inhibition above about 30%
# Hits are given with their value; . = inactive; ? = inconclusive; / = not tested or not shown. Unless noted, no stated cut-off is given here; in the data, active means inhibition above about 30%; inconclusive means no clear call, values can overlap the other calls; inactive means below that.
SMILES,Anthrax LF inh2,3CLpro inhibitor,BoNT A protease,BoNT F protease,Bead autofluor,CCHF vOTU inh-1,CCHF vOTU inh-2
COc1ccc(-c2nnn(CC(=O)N(Cc3ccco3)C(C(=O)NCC3CCCO3)c3ccco3)n2)cc1 (centres undefined),.,.,.,.,.,.,/
CCOc1cc(N2CCOCC2)c(OCC)cc1NC(C)C(=O)N1CCN(CC)CC1 (centres undefined),.,.,.,.,.,31.2,.
Cc1ccc(NC(=O)c2cccc3c2-c2ccccc2C3=O)cc1C,.,.,.,.,.,.,/
COC(=O)[C@@]12C[C@@H](CC(=O)NCc3ccc(OC)c(OC)c3)C(=O)N(CCc3ccc(OC)c(OC)c3)C1=CCC(C)(C)C2,/,/,/,/,/,30.5,.
CCN1CCCCC(NC(=O)Cc2ccccc2)C1=O (centres undefined),/,/,/,/,/,.,/
O=C(NCc1ccc(F)cc1)C1CCCN(c2nc3ccccc3o2)C1 (centres undefined),/,/,/,/,/,.,/
CC(Nc1cccc2ccccc12)C(=O)N/N=C/c1ccc([N+](=O)[O-])cc1 (centres undefined),.,.,.,.,.,104.0,.
Cc1ccc(S(=O)(=O)NCCOc2cc(C)ccc2C)cc1,.,.,.,.,.,30,.
CC(=O)N1CCc2cc(Br)c(S(=O)(=O)NCc3ccc(Cl)cc3)cc21,/,/,/,/,/,.,/
COc1cc(CNCCc2c[nH]c3ccccc23)cc(OC)c1OC,.,/,.,.,.,.,/
CN(C)C(=O)c1c2c(nc3ccccc13)-c1ccccc1CC2,.,.,.,.,.,33,.
CC(C)(C=O)C1=CC(=O)c2ccccc2C1=O,.,.,.,.,.,79,.
Cc1c(N=C2C=CC(=O)c3ccccc32)c(=O)n(-c2ccccc2)n1C,.,.,.,.,.,90,.
O=C1C=C(N2CCOCC2)c2ccccc2C1=O,.,.,.,.,.,103,94
O=C(CCCn1c(=O)oc2ccccc21)N1CCc2ccccc2C1,.,.,.,.,.,35,.
Cc1ccc(CNC(=O)CCC(=O)n2ncc3cc(C)ccc32)cc1,.,.,.,.,.,.,/
CC1(C(=O)NCc2ccc(C(F)(F)F)cc2)CCN1Cc1c(F)cccc1F (centres undefined),.,/,.,.,.,31,.
O=C(Nc1ccc(Cl)c(Cl)c1)c1ccccc1,.,/,.,.,.,.,/
CCOc1ccc(S(=O)(=O)Nc2cc(SCC(=O)O)c(O)c3ccccc23)cc1,.,.,.,.,.,101,77
COCCCNc1nc2c(c(=O)n(Cc3ccc(Cl)cc3)c(=O)n2C)n1C,.,.,.,.,.,.,/
Cc1cc2c(N)cccc2nn1,.,.,.,.,.,111,.
COCCCn1c(N)c(C(=O)Nc2ccccc2)c2nc3ccccc3nc21,.,.,.,?,.,.,/
O=C(CN1C2CCCC1CC(NC(=O)c1ccccc1)C2)Nc1ccccc1 (centres undefined),.,.,.,.,.,30.2,.
O=C(CNc1cccc2ccccc12)c1ccc([N+](=O)[O-])cc1,.,.,.,.,.,30.1,.
CCCCCCCCN1C(=O)[C@H](CC(=O)N2CCCCC2)C[C@@]2(C(=O)OC)CC(C)(C)CC=C12,/,/,/,/,/,33.4,.
SMILES,Anthrax LF inh2,3CLpro inhibitor,BoNT A protease,BoNT F protease,Bead autofluor,CCHF vOTU inh-1,CCHF vOTU inh-2
Cc1ccc(S(=O)(=O)N2CCCc3nc(-c4ccc(F)cc4)ccc32)cc1,/,/,/,/,/,.,/
COc1cccc(/C=N/Nc2ccnc(=O)[nH]2)c1O,.,.,.,.,.,30.9,.
COc1ccccc1C=NNC(=O)NN=Cc1ccccc1OC,.,/,.,.,.,.,/
CN(CC(=O)Nc1ccc(C#N)cc1)Cc1ccc(Cl)cc1,.,.,.,.,.,.,/
CC(C(=O)Nc1nc(-c2ccc(F)c(F)c2)cs1)N1C(=O)C2CC=CCC2C1=O (centres undefined),.,/,.,?,.,31,.
COC1=CC(=O)c2c(ccc3ncnc(N)c23)C1=O,.,/,.,.,.,110,108
CC(C)(C)N(Cc1nc(-c2ccccc2)no1)C(=O)c1ccc2c(c1)OCO2,.,.,.,.,.,30,.
O=C(CSc1nc2ccccc2[nH]1)NN=Cc1c(F)cccc1Cl,/,/,/,/,/,.,/
CCCCn1c(N)c(N(CC(C)C)C(=O)CSCC(=O)Nc2cccc(C)c2)c(=O)[nH]c1=O,.,/,.,.,.,34,.
COC(=O)C1=C(C)N(Cc2ccc(C(F)(F)F)cc2)C(=NCc2cc(OC)c(OC)c(OC)c2)NC1c1cccc(Cl)c1 (centres undefined),/,/,/,/,/,.,/
O=C(c1cc(Cl)cc(Cl)c1)N1CC[C@H]2[C@H](CCCN2Cc2ccc(F)cc2)C1,/,/,/,/,/,.,/
Cc1ccc(C(=O)N/C(=C/c2cn(-c3ccccc3)nc2-c2ccccc2)C(=O)O)cc1,.,.,.,.,?,39.1,.
O=C(NCCc1ccccc1)C1CCN(c2nc3ccccc3o2)CC1,.,.,.,.,.,/,/
Cc1ccc(NS(=O)(=O)c2cccc3cccnc23)c(Cl)c1,.,.,.,?,.,37,.
COc1ccccc1C=NN=C(NN=Cc1ccccc1OC)NN=Cc1ccccc1OC,.,/,.,.,.,69.0,.
Cc1ccc(CN2C(=O)CCC2C(=O)NCCCN2CCOCC2)cc1 (centres undefined),.,.,.,.,.,.,/
Fc1ccc(Nc2cncc(-c3ccsc3)c2)cc1Cl,.,/,.,.,.,94,.
CCc1ccc([C@@H]2CC=C(C(=O)O)[C@H](c3ccc(C(C)(C)C)cc3)N2S(=O)(=O)c2ccc(C)cc2)cc1,.,/,.,.,.,46.0,.
CC(=NNC(=S)N1CCCCC1)c1cccc(C)n1,.,/,.,.,.,.,/
C=CCn1c(CNC(=O)c2ccco2)nnc1SCC(=O)c1ccccc1,.,.,.,.,.,.,/
CN1CCN(c2nc3nonc3nc2N2CCN(C)CC2)CC1,.,.,.,.,.,.,/
O=C(O)c1cc(NCc2ccc(F)cc2)ccc1N1CCOCC1,.,.,.,.,.,.,/
COc1ccc(OC)c(/C=N/Nc2nncn2/N=C/c2cc(OC)ccc2OC)c1,.,.,.,.,.,32,.
O=C1C=C(N2CC2)c2ccccc2C1=O,.,/,.,.,.,105,92
CN1CCc2c(sc(NC(=O)Cc3ccccc3)c2C#N)C1,.,.,.,.,.,.,/
O=C(c1ccco1)[C@@H]1[C@@H]2C(=O)N(c3ccc(F)cc3)C(=O)[C@@H]2C2c3ccccc3C=CN21 (some centres undefined),/,.,/,/,/,86,40
COC(=O)[C@]12CCCCC=C1N(Cc1ccc(OC)cc1)C(=O)[C@@H]2CC(=O)NCCc1ccccc1OC,/,/,/,/,/,.,/
COc1cccc(OCc2cc(C(=O)N(C)C3CCOCC3)no2)c1,.,.,.,.,.,30,.
Cc1ccc(NC(=O)C(SCC(=O)O)c2ccccc2)cc1C (centres undefined),.,.,.,.,.,.,/
